Reference: the OligoGym collection

These sequences were tested against MTDH (assay: pooled miR-30 sensor sort-seq; sequence = guide strand). Conditions: shRNA.

Sequence	sensor-assay potency score (higher = more potent)
TTACACTTTGAGGTGTTCGAAC	-0.892
TTCTAATTCTTCTGTGTCCTGT	0.277
TAGTTGAATCCAATGAACCAGA	-0.602
TAAATTAAGATCGTTCTTGTTC	0.14
TTCTTCTGTTCCTCGCTCCGGA	-0.0167
TTTTGCTTGGTATTTGACTTGG	-0.198
TAACTTGAACATTTAGATGAGA	-0.76

What follows are sequences tested against MTF2 in the same assay as above. Conditions: shRNA.

Sequence	sensor-assay potency score (higher = more potent)
TTTTTTTCTATGCCATTGCTTA	-0.923
ATGATTGAGTTGTAACTCCTGA	-0.17
TTGACATATTGTACAGACCATT	-1.28
TTTATCTTTTTGATAGTGCCAA	-0.334
TATTCTGGTCCAGAACTGCAGA	-0.798
TTTGGCTTTATGTCCATCCTGT	0.854
TTTGCAGCACTGTAGCATCTTC	-0.454
TATAGAACAAGGTAAATCCAAA	-1.04
TACTCTTCTTGACATATTGTAC	-0.653
TAAAACAAGCCATCTGACCATC	-1.1
TTCCACAAGATACTGCACCTTT	0.329
TTATCTTTTTGATAGTGCCAAG	-1.55

Each sequence was assayed against MTFP1 in the same assay as above. Conditions: shRNA.

Sequence	sensor-assay potency score (higher = more potent)
TAGGAGGTTGACATGAAGCAGG	-1.07
TAGCTCAGCCACACCACCGCCG	-0.967
TTGGACACCAGGGAGCCAGGTG	-0.945
TATCGCACCCACGTGTCCCGGT	-0.561
TGTTGGGTAGAGCTTGCGCAGG	-1.71
TTTGTCAATGGCATCCGCCAGC	-0.615
TCCACCGACCTCTCCAGCCTTC	-1.18
TCAGCCACACCACCGCCGCTGG	-1.36
TAGAGCTTGCGCAGGCTGGAGT	-0.938
TCCGCCAGCACGTAGGAGCTGG	-1.34
TGTCTCTAAGCTTCTGTCCAGC	-0.761
TTGTCTCTAAGCTTCTGTCCAG	-0.49

Each sequence was assayed against MTG1 in the same assay as above. Conditions: shRNA.

Sequence	sensor-assay potency score (higher = more potent)
TTTCCCTTTCCTGAGGTGCTGC	-0.722
TTCTCTTTTCGGTGGTAGCGGT	-0.857
TAAGTGTTGCATAATTTTCTGC	0.0697
TTCTCCTTCTAAGTGTTGCATA	-0.79
TTATAGCTTTAACTCCTTCTGA	-0.275
TTTGTTGAGGGTGTACAGCAGG	-0.227
TTGGACATCACAGCTCTGGTGA	-0.544
ATCAGTTCAGTGACCATCGGGA	-0.492
TATAGCTTTAACTCCTTCTGAG	-0.0288
